Measurements reported in PubChem BioAssay AID743325 (National Center for Advancing Translational Sciences (NCATS), 2014).
Active and inactive are the calls of the source. Calls come from the whole dose curve.

Assay: qHTS profiling of Chloroquine Analogs as inhibitors of Plasmodium falciparum (3D7) proliferation
Details: activity change, negative = inhibition: at 28.7 µM (top of the series) unless noted
Description: Plasmodium falciparum is a virulent malarial parasite that kills 1-2 million people worldwide each year. Transmitted by mosquitoes, the sporozoite form of the parasite enters the blood stream to infect hepatocytes, where they become merozoites that infect red blood cells (erythrocytes). Within erythrocytes, merozoites begin a […] cycle of growth and division, after which the parasite is released to infect new red blood cells. Gametocytes, which form within erythrocytes as well, circulate in the bloodstream and are ingested by the mosquito, thereby completing the life cycle. To profile malarial isolates for differential chemical responses and to identify inhibitors of malarial growth, an assay that measures P. falciparum growth and replication within erythrocytes was employed. This assay uses a DNA binding fluorescent dye (SYBR Green) to detect parasite DNA following cell lysis. Because mature erythrocytes lack DNA, only Plasmodium-derived DNA is detected.
The SYBR Green viability assay was adapted from a method described previously (Plouffe et al., 2008). For screening 3 ul culture medium was dispensed into 1536 well black clear bottom plates (Aurora Biotechnologies) using a Multidrop Combi (Thermo Fisher Scientific Inc.), 23 nL compounds in DMSO were added by a pin tool (Kalypsys), and 5 ul of erythrocytes infected with P. falciparum (0.3% parasitemia, 2.5% hematocrit final concentration) were added. The plates were incubated at 37 C in a humidified incubator in 5% CO2 for 72 h, and 2 ul lysis buffer (20 mM Tris HCl, 10 mM EDTA, 0.16% saponin, 1.6% triton X, 10X SYBR Green I supplied as 10,000X […] by Invitrogen) was added to each well. The plates were mixed for 25 sec with gentle shaking and incubated overnight at room temperature in the dark. The following morning, fluorescence intensity at 485(14) nm excitation and 535(25) nm emission wavelengths was measured on an EnVision (Perkin Elmer) plate reader. Plate reads were normalized relative to the control inhibitor (0.29 uM artemisinin) and vehicle (DMSO) wells present on each plate and then corrected by an algorithm using vehicle-only control plates at the beginning and end of the compound plate stack.

Question: For `O=C1C(=O)c2ccccc2C(O)=C1C1CCC(c2ccc(Cl)cc2)CC1` (stereo not given), which Potency is on record?
Answer: 0.7 nM (active)

Question: Which Potency does the source give for `C[C@H](N)CN1CCc2ccc(Br)cc21` here?
Answer: 1680 nM (active)

Question: Which Potency does the source give for `CC(C)N=C(N)N=C(N)Nc1ccc(Cl)cc1` here?
Answer: 26.6 nM (active)

Question: Which Potency does the source give for `C=CC(C)=C[C@@]1(C)SC(=O)C(C)=C1O` here?
Answer: inactive

Question: Which Potency does the source give for `CCCCCCCCCCOc1cc2c(=O)c(C(=O)OCC)c[nH]c2cc1OCC` here?
Answer: inactive

Question: Which Potency does the source give for `CCN(CC)CCOCCOC(=O)C(CC)(CC)c1ccccc1` here?
Answer: inactive

Question: Which activity change, negative = inhibition does the source give for `Cc1cccc(C)c1OCC(N)C(C)C` (stereo not given) here?
Answer: -97.7%

Question: Which Potency does the source give for `CC1=CC(=O)c2ccccc2C1=O` here?
Answer: inactive

Question: For `CN(C)CCOC(c1ccccc1)c1ccccc1`, which Potency is on record?
Answer: inactive

Question: With `CNCCC(Oc1ccccc1OC)c1ccccc1` (stereo not given) as the molecule, how does the activity change, negative = inhibition read?
Answer: -93.6%

Question: Which activity change, negative = inhibition does the source give for `CCc1nc(N)nc(N)c1-c1ccc(Cl)cc1` here?
Answer: -98.9%

Question: For `C[C@@H]1CCC2[C@@H](C)[C@@H](O)O[C@@H]3O[C@@]4(C)CC[C@@H]1[C@@]23OO4` (stereo not given in full), which activity change, negative = inhibition is on record?
Answer: -101%

Question: With `COc1cc2c(cc1C(F)(F)F)N(C(=O)Nc1cc(F)cc(-c3cccnc3)c1)CC2` as the molecule, how does the Potency read?
Answer: 3760 nM (active)

Question: With `CC[C@H]1OC(=O)[C@H](C)[C@@H](O[C@H]2C[C@@](C)(OC)[C@@H](O)[C@H](C)O2)[C@H](C)[C@@H](O[C@@H]2O[C@H](C)C[C@H](N(C)C)[C@@H]2O)[C@](C)(O)C[C@@H](C)CN(C)[C@H](C)[C@@H](O)[C@]1(C)O` as the molecule, how does the Potency read?
Answer: 9430 nM (active)

Question: With `C=C[C@@H]1CN2CC[C@@H]1C[C@H]2[C@H](O)c1ccnc2ccc(OC)cc12` as the molecule, how does the activity change, negative = inhibition read?
Answer: -98.6%

Question: Which activity change, negative = inhibition does the source give for `Cc1cccc(C)c1OCC(=O)N[C@@H](Cc1ccccc1)[C@@H](O)C[C@H](Cc1ccccc1)NC(=O)[C@H](C(C)C)N1CCCNC1=O` here?
Answer: -99.8%

Question: For `CCN(CC)CCOc1ccc2c(=O)c3ccc(Cl)cc3n(CCN(CC)CC)c2c1`, which activity change, negative = inhibition is on record?
Answer: -101%

Question: With `CCOc1ccccc1O[C@H](c1ccccc1)[C@H]1CNCCO1` as the molecule, how does the Potency read?
Answer: inactive

Question: With `COc1cc(C=CC(=O)CC(=O)C=Cc2ccc(O)c(OC)c2)ccc1O` as the molecule, how does the Potency read?
Answer: 8410 nM (active)

Question: Which Potency does the source give for `O=C(C[C@@H]1NCCC[C@@H]1O)Cn1cnc2ccccc2c1=O` here?
Answer: 2.7 nM (active)

Question: For `Clc1ccc(COC(Cn2ccnc2)c2ccc(Cl)cc2Cl)c(Cl)c1` (stereo not given), which activity change, negative = inhibition is on record?
Answer: -97.6% [at 14.2 µM]

Question: With `C[C@H]1[C@@H](CCC(=O)Nc2ccc(F)cc2)O[C@@H]2O[C@]3(C)CC[C@@H]4[C@H](C)CC[C@@H]1[C@@]24OO3` as the molecule, how does the activity change, negative = inhibition read?
Answer: -100%

Question: With `COc1ccc(CCN(C)CCCC(C#N)(c2ccc(OC)c(OC)c2)C(C)C)cc1OC` (stereo not given) as the molecule, how does the Potency read?
Answer: inactive

Question: For `COc1cc(NC(C)CCCN)c2ncccc2c1` (stereo not given), which Potency is on record?
Answer: 902 nM (active)

Question: For `C=CCON=C(C[C@H]1O[C@@H]2O[C@]3(C)CC[C@@H]4[C@H](C)CC[C@@H]([C@H]1C)[C@@]24OO3)[C@H]1O[C@@H]2O[C@]3(C)CC[C@H]4[C@H](C)CC[C@@H]([C@@H]1C)[C@@]24OO3`, which activity change, negative = inhibition is on record?
Answer: -102%

Question: With `CN1CCN(CCCN2c3ccccc3Sc3ccc(S(=O)(=O)N(C)C)cc32)CC1` as the molecule, how does the Potency read?
Answer: 716 nM (active)

Question: Which Potency does the source give for `C[C@@H]1[C@@H](CC(C[C@H]2O[C@@H]3O[C@]4(C)CC[C@@H]5[C@H](C)CC[C@@H]([C@H]2C)[C@@]35OO4)C[S+](=O)([O-])c2ccc(COC(=O)N(C)C)cc2)O[C@@H]2O[C@]3(C)CC[C@H]4[C@H](C)CC[C@@H]1[C@@]24OO3` (stereo not given in full) here?
Answer: inactive

Question: Which Potency does the source give for `CN([C@@H](Cc1ccc(OS(=O)(=O)c2cccc3cnccc23)cc1)C(=O)N1CCN(c2ccccc2)CC1)S(=O)(=O)c1cccc2cnccc12` here?
Answer: 237 nM (active)

Question: Which activity change, negative = inhibition does the source give for `CCCCN(CCCC)CC(O)c1cc(Cl)cc2c1-c1ccc(Cl)cc1C2=Cc1ccc(Cl)cc1` (stereo not given) here?
Answer: -97.1%

Question: For `CC(=O)N(O)CCCP(=O)(O)O`, which Potency is on record?
Answer: 266 nM (active)

Question: Which activity change, negative = inhibition does the source give for `O=C(Nc1ccc(Cl)cc1)Nc1ccc(Cl)c(Cl)c1` here?
Answer: -102%

Question: With `O=CN(O)CCCP(=O)(O)O` as the molecule, how does the Potency read?
Answer: 530 nM (active)

Question: For `C[C@@H]1CC[C@H]2[C@@H](C)C(=O)O[C@@H]3OC4(C)CC[C@@H]1C32OO4` (stereo not given in full), which activity change, negative = inhibition is on record?
Answer: -99.4% [at 57.5 µM]

Question: With `Cn1cncc1[C@@](N)(c1ccc(Cl)cc1)c1ccc2c(c1)c(-c1cccc(Cl)c1)cc(=O)n2C` as the molecule, how does the Potency read?
Answer: 1680 nM (active)

Question: Which Potency does the source give for `C[C@@H]1[C@@H](C(=O)C[C@H]2O[C@@H]3O[C@]4(C)CC[C@@H]5[C@H](C)CC[C@@H]([C@H]2C)[C@@]35OO4)O[C@@H]2O[C@]3(C)CC[C@H]4[C@H](C)CC[C@@H]1[C@@]24OO3` here?
Answer: 1.7 nM (active)

Question: With `CNC(=O)c1cc(Oc2ccc(NC(=O)Nc3ccc(Cl)c(C(F)(F)F)c3)cc2)ccn1` as the molecule, how does the activity change, negative = inhibition read?
Answer: -100%

Question: Which activity change, negative = inhibition does the source give for `COCC(=O)O[C@]1(CCN(C)CCCc2nc3ccccc3[nH]2)CCc2cc(F)ccc2[C@@H]1C(C)C` here?
Answer: -102%

Question: Which Potency does the source give for `CN(C)CC/C=C1\c2ccccc2COc2ccccc21` here?
Answer: 2020 nM (active)

Question: For `COc1cccc(CCc2ccccc2OCC(CN(C)C)OC(=O)CCC(=O)O)c1` (stereo not given), which Potency is on record?
Answer: 2980 nM (active)

Question: For `C=C[C@@H]1CN2CCC1C[C@@H]2C(O)c1ccnc2ccc(OC)cc12` (stereo not given in full), which activity change, negative = inhibition is on record?
Answer: -97.6%
